# Activity calls are given as the source filed them. Unless noted, no rule for the calls is given here.
# What was measured:
# [1] = tested on: Wnt5a (protein binding on small-molecule microarray); experiment: Wnt5a binders on small-molecule microarray, primary screen, biophysical, 635/667 nm fluorescence (AID 1142); conditions: 635 nm fluorescence, higher = more signal;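 also: fluorescence read at 667 nm with signal to noise per printed feature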
# [2] = cell viability in Huh7 cells, primary screen, cytotoxicity control for HCV replication inhibitor project, CellTiter-Glo luminescence, basal, 48 h (AID 1143); conditions: Huh7 HCV replicon, higher = more signal, called active from +8 up or from −8 down;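 also: Huh7 hepatoma cells carrying a hepatitis C replication reporter with no stimulus; test concentration not given here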
# [3] = P. aeruginosa biofilm formation inhibitors, primary screen, PAO1 strain, BacTiter-Glo luminescence, LB-PBS (AID 1144); conditions: 12 h, higher = more signal
# [4] = CREB reporter modulators without forskolin, primary screen, cell-based, PC12, CRE-LacZ reporter, unstimulated (AID 1145); conditions: no forskolin, luminescence, 4.5 h, higher = more signal, called active from +8 up or from −8 down
# [5] = CREB reporter modulators under forskolin, primary screen, cell-based, PC12, CRE-LacZ reporter, forskolin-stimulated (AID 1146); conditions: luminescence, 4.5 h, higher = more signal, called active from +8 up or from −8 down;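 also: PC12 cells with 6xCRE LacZ reporter stimulated by forskolin 10 µM; beta-galactosidase reporter signal reflecting CREB driven transcription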
# [6] = molecular target: Streptavidin (Streptomyces avidinii) (UniProt P22629); experiment: streptavidin binders on small-molecule microarray, primary screen, artefact control for SMM compound annotation, biophysical, 635/667 nm fluorescence (AID 1147); conditions: streptavidin binding, higher = more signal;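 also: signal reflects streptavidin binding to arrayed compounds as a control protein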
# [7] = small-molecule binders of probe aInhba, primary screen, biochemical, small-molecule microarray, 635/667 nm fluorescence (AID 1148); conditions: higher = more signal;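 also: score merges 667nm spot fluorescence with signal-to-noise for antibody binding to printed compounds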
# Torsin-1A (Homo sapiens) [8] = molecular target: Torsin-1A (Homo sapiens) (UniProt O14656); experiment: torsin A binders from cell lysate, primary screen, small-molecule microarray, wild-type, 635/667 nm (AID 1149); conditions: COS7 hTOR1A-WT lysate, 635 nm fluorescence, higher = more signal
# Torsin-1A (Homo sapiens) [9] = molecular target: Torsin-1A (Homo sapiens) (UniProt O14656); experiment: small-molecule binders of mutant TOR1A in lysate, primary screen, cell lysate, small-molecule microarray, COS7 lysate, 635/667 nm fluorescence (AID 1150); conditions: COS7 hTOR1A mutant lysate, 635 nm fluorescence, higher = more signal;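 also: score pools 667 nm emission and signal to noise measuring lysate protein binding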
# [10] = tested on: Sonic hedgehog protein (Shh); experiment: small-molecule binders of Shh protein, primary screen, biochemical, small-molecule microarray, 635/667 nm fluorescence (AID 1151); conditions: small-molecule microarray binding, 635 nm fluorescence; higher = more signal;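 also: Shh protein binding to compounds spotted on small-molecule microarray slides; score combines spot fluorescence intensity with signal-to-noise across triplicate slides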
# [11] = E. coli DRC41 culture turbidity changes, primary screen, E. coli filamentation inducer project, strain DRC41, OD650, 48 h (AID 1152);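 also: E. coli MC1000 strain DRC41 lacking acrAB efflux pump and sulA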; conditions: E. coli DRC41 (acrAB sulA), higher = more signal, called active from +8 up or from −8 down
# [12] = small-molecule binders of probe aLefty1, primary screen, biochemical, small-molecule microarray, 635/667 nm fluorescence (AID 1153); conditions: higher = more signal;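 also: score merges spot fluorescence with signal-to-noise ratio from the scanned slide images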
# [13] = PSAC antagonists in infected red cells, primary screen, cell-based, P. falciparum Indochina, OD700, 1 h (AID 1154); conditions: P. falciparum Indochina infected RBC osmotic lysis, higher = more signal, called active from +8 up or from −8 down
# [14] = PSAC antagonists in infected red cells, primary screen, cell-based, P. falciparum Indochina, OD700, 2 h (AID 1155);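 also: lysis reports solute entry through the parasite surface anion channel PSAC; channel blockers reduce lysis of infected cells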; conditions: P. falciparum Indochina infected erythrocytes, osmotic lysis OD700; higher = more signal, called active from +8 up or from −8 down
# [15] = osmotic lysis modulators in infected erythrocytes, primary screen, PSAC antagonist project, cell-based, P. falciparum Indochina, OD700, 3 h (AID 1156); conditions: higher = more signal, called active from +8 up or from −8 down
# [16] = PSAC antagonists in infected red cells, primary screen, cell-based, P. falciparum Indochina, OD700, 18 h (AID 1157); conditions: P. falciparum Indochina infected erythrocytes, osmotic lysis OD700, 18 h; higher = more signal, called active from +8 up or from −8 down
# [17] = modulators of S6 phosphorylation in cells, primary screen, cell-based, A549, cytoblot, luminescence, serum-stimulated (AID 1158); conditions: A549 phospho-S6 cytoblot, 5 h, higher = more signal;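 also: serum-stimulated A549 lung adenocarcinoma cells; signal is phosphorylated S6 detected by cytoblot immunostaining with HRP secondary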
# [18] = molecular target: NADPH oxidase 2 (Homo sapiens) (UniProt P04839); experiment: NOX2-dependent H2O2 signal modulators, primary screen, NOX inhibitor project, cell-based, HEK293-NOX2, PMA-stimulated, Amplex Red fluorescence (AID 1159); conditions: 45 min, higher = more signal, called active from +8 up or from −8 down; also: test concentration not given here
# [19] = molecular target: NADPH oxidase 4 (Homo sapiens) (UniProt Q9NPH5); experiment: NOX4-dependent H2O2 signal modulators, primary screen, NOX inhibitor project, cell-based, HEK293-NOX4, tetracycline-induced, Amplex Red fluorescence (AID 1160); conditions: 45 min, higher = more signal, called active from +8 up or from −8 down
# [20] = molecular target: NADPH oxidase 5 (Homo sapiens) (UniProt Q96PH1); experiment: NOX5-dependent H2O2 signal modulators, primary screen, NOX inhibitor project, cell-based, HEK293-NOX5, Amplex Red fluorescence (AID 1161); conditions: HEK293-NOX5, ionomycin, 45 min, higher = more signal
# Sequence of NADPH oxidase 5 (Homo sapiens) (Q96PH1 whole entry, looked up): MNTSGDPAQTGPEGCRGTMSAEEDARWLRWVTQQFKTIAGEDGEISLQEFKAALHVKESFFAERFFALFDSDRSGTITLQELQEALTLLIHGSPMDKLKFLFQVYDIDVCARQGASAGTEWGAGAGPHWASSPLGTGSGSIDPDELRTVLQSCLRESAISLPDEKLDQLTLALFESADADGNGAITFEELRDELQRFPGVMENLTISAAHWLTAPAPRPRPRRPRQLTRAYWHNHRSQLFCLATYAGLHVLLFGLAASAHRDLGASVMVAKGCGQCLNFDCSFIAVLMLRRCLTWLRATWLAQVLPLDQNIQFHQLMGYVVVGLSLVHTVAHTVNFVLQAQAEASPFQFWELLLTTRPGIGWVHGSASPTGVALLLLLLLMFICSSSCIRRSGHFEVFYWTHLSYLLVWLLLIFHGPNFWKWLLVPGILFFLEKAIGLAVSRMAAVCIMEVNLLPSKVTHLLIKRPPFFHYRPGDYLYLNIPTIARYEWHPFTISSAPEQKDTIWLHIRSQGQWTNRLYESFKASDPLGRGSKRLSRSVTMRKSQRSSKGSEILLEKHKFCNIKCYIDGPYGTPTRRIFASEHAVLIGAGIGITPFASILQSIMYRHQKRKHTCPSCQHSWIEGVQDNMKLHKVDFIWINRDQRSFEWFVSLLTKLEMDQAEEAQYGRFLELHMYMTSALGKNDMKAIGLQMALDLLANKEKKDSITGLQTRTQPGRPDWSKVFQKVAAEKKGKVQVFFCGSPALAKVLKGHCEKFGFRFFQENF
# Sequence of NADPH oxidase 4 (Homo sapiens) (Q9NPH5 whole entry, looked up): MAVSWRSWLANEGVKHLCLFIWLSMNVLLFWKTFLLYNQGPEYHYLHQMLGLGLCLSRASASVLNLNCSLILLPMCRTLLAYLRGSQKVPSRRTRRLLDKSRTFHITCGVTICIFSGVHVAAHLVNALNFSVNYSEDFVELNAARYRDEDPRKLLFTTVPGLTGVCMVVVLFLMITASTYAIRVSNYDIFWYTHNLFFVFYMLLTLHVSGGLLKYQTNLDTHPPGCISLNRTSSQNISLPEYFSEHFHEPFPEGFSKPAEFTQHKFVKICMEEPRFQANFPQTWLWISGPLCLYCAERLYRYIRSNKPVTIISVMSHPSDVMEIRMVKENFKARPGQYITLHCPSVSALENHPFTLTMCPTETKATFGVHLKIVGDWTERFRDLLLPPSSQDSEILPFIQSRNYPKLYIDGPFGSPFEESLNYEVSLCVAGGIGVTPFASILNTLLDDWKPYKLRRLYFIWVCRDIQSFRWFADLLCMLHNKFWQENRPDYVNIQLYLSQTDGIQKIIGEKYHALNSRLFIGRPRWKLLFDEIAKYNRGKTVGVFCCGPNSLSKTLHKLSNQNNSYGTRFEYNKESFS
# Sequence of Torsin-1A (Homo sapiens) (O14656 whole entry, looked up): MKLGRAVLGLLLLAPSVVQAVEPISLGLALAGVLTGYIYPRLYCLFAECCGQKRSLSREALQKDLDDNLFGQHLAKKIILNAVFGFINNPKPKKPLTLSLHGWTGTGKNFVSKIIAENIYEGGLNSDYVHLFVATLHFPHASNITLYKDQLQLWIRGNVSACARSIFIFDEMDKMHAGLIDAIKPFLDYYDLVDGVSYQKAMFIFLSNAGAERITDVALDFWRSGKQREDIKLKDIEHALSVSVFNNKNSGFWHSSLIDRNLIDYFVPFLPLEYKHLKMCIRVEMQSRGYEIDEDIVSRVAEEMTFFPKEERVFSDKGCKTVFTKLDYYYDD
# Sequence of NADPH oxidase 2 (Homo sapiens) (P04839 whole entry, looked up): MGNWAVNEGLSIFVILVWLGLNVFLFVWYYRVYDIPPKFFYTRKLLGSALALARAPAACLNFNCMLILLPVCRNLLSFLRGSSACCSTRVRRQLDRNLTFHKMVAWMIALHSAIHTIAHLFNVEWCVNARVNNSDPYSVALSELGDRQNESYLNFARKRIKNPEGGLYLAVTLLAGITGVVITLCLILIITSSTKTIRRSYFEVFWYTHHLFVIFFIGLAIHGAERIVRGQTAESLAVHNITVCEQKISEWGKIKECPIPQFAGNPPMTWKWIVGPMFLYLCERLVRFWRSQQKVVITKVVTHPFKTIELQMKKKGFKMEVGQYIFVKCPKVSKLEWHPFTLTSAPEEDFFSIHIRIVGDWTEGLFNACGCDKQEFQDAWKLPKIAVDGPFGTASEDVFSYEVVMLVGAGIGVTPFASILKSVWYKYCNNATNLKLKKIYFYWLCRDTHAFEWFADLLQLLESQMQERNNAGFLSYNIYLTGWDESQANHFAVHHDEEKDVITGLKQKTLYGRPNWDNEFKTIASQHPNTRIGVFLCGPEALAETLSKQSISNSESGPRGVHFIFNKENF
# Sequence of Streptavidin (Streptomyces avidinii) (P22629 whole entry, looked up): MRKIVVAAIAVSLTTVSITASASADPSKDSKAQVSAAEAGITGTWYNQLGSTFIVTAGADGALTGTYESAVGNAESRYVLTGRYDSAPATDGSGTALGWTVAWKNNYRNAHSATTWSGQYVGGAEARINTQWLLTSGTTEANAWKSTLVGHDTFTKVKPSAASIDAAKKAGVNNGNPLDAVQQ
Structure (SMILES),composite z-score [1],z-score [2],z-score [3],z-score [4],z-score [5],composite z-score [6],composite z-score [7],composite z-score (Torsin-1A (Homo sapiens) [8]),composite z-score (Torsin-1A (Homo sapiens) [9]),composite z-score [10],z-score [11],composite z-score [12],z-score [13],z-score [14],z-score [15],z-score [16],z-score [17],z-score [18],z-score [19],z-score [20]
CC(C)=CCCC=C(C)C(O)C1C=CC2C(=O)N(c3ccccc3)C(=O)C2N1Nc1ccc(C#N)cc1 (stereo not given),0.218,-2.81 (inactive),-1.21 (inactive),1.39 (inactive),-0.35 (inactive),0.555,0.0841,0.0747,0.536,0.335,-0.817 (inactive),0.304,15.5 (active),1.88 (inactive),0.918 (inactive),-1.08 (inactive),0.0382,-1.88 (inactive),-1.6 (inactive),-0.882
CC(C)NC(=O)[C@@H]1c2ccccc2C(=O)N(Cc2ccc(OC(F)(F)F)cc2)[C@H]1c1ccc(CO)cc1,0.663,-1.54 (inactive),-0.294 (inactive),-0.0243 (inactive),0.442 (inactive),0.201,0.618,1.12,0.39,1.81,-0.376 (inactive),1.24,2.18 (inactive),-0.0655 (inactive),2.65 (inactive),0.179 (inactive),-0.065,0.412 (inactive),-0.27 (inactive),1.87
O=C1N(Cc2ccccc2)c2ccccc2C[C@@]12COC(c1ccc(OCCCO)cc1)=N2,0.82,-3.39 (inactive),-0.576 (inactive),2.41 (inactive),-0.914 (inactive),0.431,0.397,0.492,1.03,0.383,0.0226 (inactive),0.391,25.5 (active),10.1 (active),3.4 (inactive),1.33 (inactive),0.255,-0.231 (inactive),-0.221 (inactive),-1.79
COC(=O)[C@H](Cc1ccccc1)N1CC2=CCCC=C[C@@H]2[C@H]1[C@H](O)Cc1ccccc1,-0.0279,-1.02 (inactive),1.09 (inactive),2.4 (inactive),1.07 (inactive),0.916,-0.0332,-0.214,-0.371,0.848,-0.53 (inactive),0.315,1.31 (inactive),0.492 (inactive),0.429 (inactive),0.256 (inactive),-0.232,-0.286 (inactive),-0.477 (inactive),-0.647
Cc1ccc(S[C@]2(C(=O)NCc3ccccc3)CC(=O)N(Cc3ccccc3C(F)(F)F)[C@@H]2c2ccc(CO)cc2)cc1,-0.666,-2.35 (inactive),-0.937 (inactive),-0.0888 (inactive),-0.0177 (inactive),-1.05,0.0391,-1.02,-0.687,-0.998,0.995 (inactive),-0.012,0.485 (inactive),-0.797 (inactive),-1.37 (inactive),-0.802 (inactive),1.24,-1.69 (inactive),0.0366 (inactive),-0.3
CCCc1cc2c(n1CCc1ccc(Cl)cc1)C(C)C1CN(C(=O)c3ccccc3)C(C)(C(=O)OC)C21 (stereo not given),0.689,-3.68 (inactive),0.188 (inactive),1.16 (inactive),4.57 (inactive),1.93,-0.0736,-0.103,0.947,-0.264,-2.41 (inactive),0.268,2.24 (inactive),0.322 (inactive),2.8 (inactive),0.347 (inactive),0.0928,-2.06 (inactive),-7.6 (inactive),-5.16
COc1ccc(C#Cc2ccc3c(c2)[C@]2(C(=O)N3)[C@H](C(=O)O)[C@H]3C(=O)O[C@H](c4ccccc4)[C@H](c4ccccc4)N3[C@@H]2c2ccccc2OCCO)cc1,0.119,-5.87 (inactive),-1.75 (inactive),1.43 (inactive),4.81 (inactive),0.904,-0.413,0.65,0.643,1.63,0.987 (inactive),-0.707,-0.357 (inactive),-0.566 (inactive),-10.3 (active),-2.29 (inactive),1.56,2.09 (inactive),-0.415 (inactive),-2.32
CCOC(=O)C[C@H]1[C@H](OC(=O)c2ccccc2-c2ccccc2)[C@@H](NC(=O)C2CCCCC2)c2cc(OCCCO)ccc2N1C(=O)c1ccc2ccccc2n1,0.243,-0.911 (inactive),0.507 (inactive),4.83 (inactive),1.51 (inactive),0.155,0.222,0.237,0.133,0.897,-0.899 (inactive),-0.167,3.85 (inactive),0.192 (inactive),-0.192 (inactive),0.255 (inactive),-0.342,0.618 (inactive),1.23 (inactive),2.62
CN1C(=O)C2C=CC(C(O)c3ccc(-c4ccccc4)s3)N(NC(=O)OC(C)(C)C)C2C1=O (stereo not given),-0.423,0.531 (inactive),0.146 (inactive),0.436 (inactive),-0.0651 (inactive),1.38,0.0069,-0.043,0.564,0.0221,-0.898 (inactive),0.335,0.976 (inactive),0.524 (inactive),-0.254 (inactive),0.998 (inactive),-1.06,-0.0373 (inactive),-1.58 (inactive),-0.722
CCCC=C(CCC)[C@@H](NC(=O)c1ccc(C(F)(F)F)cc1)c1ccc(C(F)(F)F)cc1,0.63,-2.78 (inactive),0.429 (inactive),0.779 (inactive),0.34 (inactive),0.48,0.207,0.342,0.587,-0.605,-1.35 (inactive),0.792,1.23 (inactive),0.588 (inactive),-0.957 (inactive),1.25 (inactive),-0.523,-0.0499 (inactive),-0.414 (inactive),2.97

# From PubChem BioAssay
